Screening data: PubChem, several laboratories
CCHF vOTU inh-1: blocks the CCHF virus ovarian tumor domain protease; CCHFV vOTU protease, Pep-AMC fluorescence; AID 651958; actives 0.55% (n = 370,000); inhibition, % at 11.5 µM; note: 0% = vehicle wells with enzyme and 100% = no enzyme wells
Autofluor counter: flagged as autofluorescent in microsphere protease counterscreen; compound autofluorescence counterscreen, microsphere flow cytometry; stronger effect = higher value; fluorescence intensity (test concentration not listed); actives 3.1% (n = 360,000); in the data active = fluorescence intensity above about 16000; inconclusive = no clear call, values can overlap the other calls
BoNT F protease: BoNT F light chain protease inhibition | Multiplex microsphere protease cleavage assay, flow cytometry | inhibition, % at 10 µM | actives 0.22% (n = 360,000); in the data active = inhibition above about 35%, passing the limit was not always enough; inconclusive = no clear call, values can overlap the other calls; note: plate controls were buffer without enzyme for full effect and enzyme alone for no effect
SARS 3CLpro inh: SARS-CoV 3CLpro protease inhibition. recombinant SARS-CoV 3CLpro, quenched FRET peptide cleavage. actives 0.14% (n = 290,000). inhibition, % at 6 µM. AID 1706; in the data active = inhibition above about 12%
BoNT-A LC inh2: inhibitors of Botulinum neurotoxin A light chain protease; multiplex microsphere protease substrate cleavage, flow cytometry; inhibition, % at 10 µM; actives 0.17% (n = 360,000); in the data active = inhibition above about 30%; inconclusive = no clear call, values can overlap the other calls; note: plate controls were buffer without enzyme for full effect and enzyme alone for no effect
Anthrax LF prot: anthrax lethal factor protease inhibition. multiplex microsphere protease cleavage assay, LF. inhibition, % at 10 µM. actives 0.12% (n = 360,000). AID 588501; in the data active = inhibition above about 30%; inconclusive = no clear call, values can overlap the other calls; note: plate controls were buffer without enzyme for full effect and enzyme alone for no effect
CCHF vOTU inh-2: confirmation of CCHF virus vOTU protease inhibitors | shares compounds with CCHF vOTU inh-1 | Recombinant CCHFV vOTU, Pep-AMC fluorescence | AID 686976 | inhibition, % at 11.5 µM | actives 17% (n = 1,900)
* hit, by the source's call; ? = inconclusive; · = not tested or not shown. Sampled rows, rich in hits. Any-hit rate of the full collection: about 3.9%. Cut-off read from the data, not from the text of the source, unless noted: active = inhibition above about 30%; inactive = the rest.

SMILES	CCHF vOTU inh-1	Autofluor counter	BoNT F protease	SARS 3CLpro inh	BoNT-A LC inh2	Anthrax LF prot	CCHF vOTU inh-2
CCN(CC)C(=N)/C(C#N)=N/Nc1ccccc1	-6.4	6211	0.9	3.0	0.1	1.2	·
COc1ccc(-c2csc(N(Cc3ccccc3)C(=O)COc3ccc(Cl)cc3)n2)cc1	0.5	10521	-5.0	5.7	-1.2	-3.8	·
O=C(O)CCCCCN1C(=O)CSC1=S	19.5	4102	-4.8	1.0	-0.1	-4.5	·
O=C(NC(=S)Nc1cccc(Cl)c1Cl)C1CC1	-2.5	5949	2.4	1.0	0.1	3.8	·
O=C1C(SCCO)=C(SCCO)C(=O)c2ccccc21	113.5*	5735	-1.4	·	-0.3	-5.0	107.0*
CN(C)c1ccc(-c2nnn(CC(=O)NCc3ccc4c(c3)OCO4)n2)cc1	-1.5	4714	-4.7	-4.7	-0.8	-0.1	·
Cc1c(NC(=O)C(C)OC(=O)c2ccc([N+](=O)[O-])s2)c(=O)n(-c2ccccc2)n1C (stereo not drawn)	41.0*	4297	1.5	3.0	-0.6	-0.2	45.1*
COc1ccccc1CNC(=O)C1CCCN1S(=O)(=O)c1ccc2c(c1)C(C)(C)C(=O)N2C (stereo not drawn)	-2.5	5016	-5.0	·	-0.6	-2.9	·
COC(=O)C[C@H]1CC[C@@H]2[C@@H](COc3ccc(NC(=O)c4ccccc4)cc3C(=O)N2C)O1	0.7	·	·	·	·	·	·
CCc1nnc(NC(=O)CSc2nc3c(cc2C#N)CCC3)s1	-2.5	2723	-11.7	5.5	-0.1	-0.1	·
Cc1ccc(-n2c(C)cc(/C=C3\NC(=O)NC3=O)c2C)c(C)c1	32.8*	7968	-0.5	3.5	-1.4	-4.8	-2.2
COCCNC(=O)CN(Cc1ccccc1)S(=O)(=O)c1ccc2nc(C)sc2c1	-3.6	3193	-16.1	-2.3	-0.9	-9.6	·
COc1ccc(Cc2c(C3CCCCC3)nc3c(C)cc(Br)cn23)c(C)c1	1.1	5814	-7.1	·	10.1	0.7	·
S=C(Nc1ccc2nsnc2c1)N1CCCC1	104.8*	4436	-10.0	-1.1	2.1	-6.7	-12.3
COc1cccc(S(=O)(=O)Nc2ccc(C(=O)NCc3ccco3)cc2)c1	2.1	11265	1.3	-2.8	-0.4	-4.7	·
CC1CCN(c2nc3ccccc3nc2C(C#N)C(=O)OC2CCCCC2)CC1 (stereo not drawn)	·	10980	15.6	-2.9	9.6	6.7	·
COCCN(Cc1ccc(C)cc1)C(=O)[C@H]1O[C@@H](n2ccc(N)nc2=O)[C@H](O)[C@@H]1O	-1.0	5864	-0.7	·	-0.6	6.8	·
Cc1cc(NC(=O)CSCC(=O)Nc2ccccc2N2CCCCC2)no1	-4.7	?	?	·	-0.5	4.9	·
Cc1[nH][nH]c(=O)c1C(c1ccc(-c2ccc(F)cc2)o1)c1c(C)[nH][nH]c1=O	45.8*	2394	-8.6	5.3	-0.7	-3.6	-8.5
CC(Nc1cccc2ccccc12)C(=O)N/N=C/c1ccc([N+](=O)[O-])cc1 (stereo not drawn)	104.0*	8096	-8.1	2.8	-0.3	-3.2	-5.9
CCOC(=O)N1CCN(C(=O)C(=O)c2cn(CC(=O)N3CCCCCC3)c3ccccc23)CC1	2.3	8734	12.8	6.0	15.7	25.9	·
CCC(=O)N1CCCC(C)(C(=O)Nc2ccc(OC(F)F)cc2)C1 (stereo not drawn)	31.4*	3641	10.5	·	0.4	4.9	-17.8
C=CCC[C@@H](Cc1ccc(F)cc1)C(=O)OC[C@@H](NC(=O)[C@@H](CC=C)CC(=O)N(CCO)Cc1ccccc1)c1ccccc1	34.5*	3489	10.2	·	0.3	-5.6	4.0
COc1ccc(C(=O)Nc2ccc(O)c3ccccc23)cc1	30.6*	6577	-8.3	·	0.1	-5.0	-8.6
O=C(Nc1nccs1)c1nc(-c2ccccc2)n(-c2ccccc2)n1	3.8	9416	13.3	-7.0	1.0	6.9	·
SMILES	CCHF vOTU inh-1	Autofluor counter	BoNT F protease	SARS 3CLpro inh	BoNT-A LC inh2	Anthrax LF prot	CCHF vOTU inh-2
Cn1ccc2c(-c3cccc(C=O)c3F)cc3c(c21)C1CCC3C1 (stereo not drawn)	8.0	3712	-67.1	·	18.8	-23.7	·
O=C(CN1CCc2onc(-c3ccc(-n4cc(C5=CCCCC5)nn4)cc3)c2C1=O)N1CCOCC1	-3.5	·	·	·	·	·	·
Cc1occc1C(=O)NNS(=O)(=O)c1ccc([N+](=O)[O-])cc1	3.4	5148	5.1	-1.1	-0.5	-0.2	·
Nc1ccc(N2CCCCC2)c2nonc12	110.6*	3405	-21.9	6.2	33.2*	8.8	34.0*
O=C(COC(=O)c1ncc(Cl)c(Cl)c1Cl)NC1CCCCCC1	40.7*	5495	2.2	·	-1.3	-0.5	7.5
COc1ccc(C(=O)NNC(=O)C2(C)CC2(Br)Br)cc1 (stereo not drawn)	-7.5	5626	8.9	2.5	0.7	-4.2	·
C=CCC[C@@H](Cc1ccc(F)cc1)C(=O)OC[C@H](C)NC(=O)[C@@H](CC=C)CC(=O)N(CCO)Cc1ccccc1	31.6*	3291	1.5	·	0.1	0.3	4.9
CCOc1ccc(NC(=O)c2ccc(S(=O)(=O)N(C)C)cc2)cc1	4.6	5536	-12.3	-2.6	-0.6	-12.2	·
Cc1ccc(S(=O)(=O)/N=C(/Nc2nc(C)cs2)c2ccccc2)cc1	37.9*	3948	-5.0	·	-0.4	-10.0	-8.7
CCOc1c(Br)cc(CNc2ncn[nH]2)cc1OC	2.7	4859	-3.4	0.1	0.1	2.2	·
COc1ccc(NC(=O)COC(=O)c2cc(SC)ccc2Cl)c(OC)c1	30.2*	9655	0.3	-8.7	-0.7	5.2	-12.8
Cc1ccc(-c2c(NC(=O)c3cccc(C)c3)nc3ncccn23)cc1	-19.9	·	·	·	·	·	·
Cc1ccc(C)c(-n2c(-c3csc(C)c3)n[nH]c2=S)c1	-11.0	13477	11.1	-1.0	9.0	-13.4	·
CCN1CCN(C(=O)N2CCOCC2)CC1	-5.8	2003	-1.4	-0.3	0.0	-1.1	·
COc1cc(/C=C2/C(=O)N(c3cccc(Br)c3)N=C2C)cc(OC)c1O	92.2*	3924	-8.8	5.5	-4.8	-5.7	-25.6
CC(C)C[C@H](NC(=O)c1[nH]cnc1C(=O)N[C@@H](C)C(=O)OC(C)(C)C)C(=O)OC(C)(C)C	30.3*	4064	-6.5	·	-0.7	-3.4	32.2*
Cc1ccc(-c2nc(NC(=O)CSc3nnc(C)s3)ns2)cc1	0.8	4540	0.7	-1.4	0.0	-6.3	·
CCOC(=O)C1(CCc2ccccc2)CCN(C(=O)c2cccc(C)n2)CC1	15.4	2136	-1.6	-3.1	-1.0	0.1	·
Cc1cc(C(=O)O)ccc1-n1c(C)cc(/C=C(/C#N)C(=O)Nc2ccccc2)c1C	33.4*	4699	-2.8	1.0	0.0	-5.7	-6.8
CCN(CC)c1ccc(C=Nc2ccc(N(C)C)cc2)c(O)c1	74.1*	4280	-19.5	-0.9	6.8	0.3	-1.8
